Source: PMC7862700, “An all-to-all approach to the identification of sequence-specific readers for epigenetic DNA modifications on cytosine”

Tests used:
Assay in all cases: DAPPL (digital affinity profiling via proximity ligation, sequencing); 10 mM Tris-HCl pH 7.5, 50 mM NaCl, 1 mM DTT, 4% glycerol, room temperature, 30 min; GST-TFs on glutathione beads, 16-mer random dsDNA library, 0.1% formaldehyde crosslink after washing; high values mean tight binding
FEV = molecular target: T1, FEV (Homo sapiens, UniProt Q99581 1-238); details: protein: recombinant; tags: N-terminal GST; dsDNA, one strand shown
T1 sequence: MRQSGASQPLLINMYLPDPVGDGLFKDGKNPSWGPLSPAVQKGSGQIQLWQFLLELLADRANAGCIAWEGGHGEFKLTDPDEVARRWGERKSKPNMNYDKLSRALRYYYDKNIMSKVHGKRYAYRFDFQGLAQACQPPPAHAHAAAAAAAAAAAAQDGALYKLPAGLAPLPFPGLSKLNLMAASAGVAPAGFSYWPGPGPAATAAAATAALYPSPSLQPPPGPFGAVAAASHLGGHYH
How it was run: (§1)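 Each value of binding signal is a hexamer's read frequency for a factor divided by the same hexamer's frequency in the tag-only sample. Barcoded, bead-captured GST fusions of human transcription factors made in yeast were pooled with that sample and incubated with 200 nmole of a random double-stranded 16-mer DNA library in Tris/NaCl/DTT/glycerol buffer at room temperature for 30 min. Washing, 0.1% formaldehyde crosslinking, proximity ligation, PCR and Illumina NextSeq500 sequencing followed.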

ETV5 = ETV5 (Homo sapiens, UniProt P41161 1-510); details: protein: recombinant; tags: N-terminal GST; dsDNA, one strand shown
ETV5, sequence (P41161 whole entry): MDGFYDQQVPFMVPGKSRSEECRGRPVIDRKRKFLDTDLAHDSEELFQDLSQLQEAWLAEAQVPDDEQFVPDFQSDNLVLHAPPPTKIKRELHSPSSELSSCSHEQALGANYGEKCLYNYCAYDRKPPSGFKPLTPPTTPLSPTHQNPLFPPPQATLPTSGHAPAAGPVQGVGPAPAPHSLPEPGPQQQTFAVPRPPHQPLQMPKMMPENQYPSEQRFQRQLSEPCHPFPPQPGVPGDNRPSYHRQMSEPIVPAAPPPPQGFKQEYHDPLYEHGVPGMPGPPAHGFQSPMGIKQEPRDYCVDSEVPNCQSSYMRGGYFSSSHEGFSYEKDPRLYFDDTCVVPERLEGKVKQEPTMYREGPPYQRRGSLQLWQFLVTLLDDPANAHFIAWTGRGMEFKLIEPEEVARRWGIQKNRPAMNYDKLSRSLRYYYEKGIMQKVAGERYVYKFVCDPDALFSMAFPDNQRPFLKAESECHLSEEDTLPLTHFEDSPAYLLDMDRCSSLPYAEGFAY
How it was run: as §1

HSF1 = HSF1 (Homo sapiens, UniProt Q00613 1-529); details: protein: recombinant; tags: N-terminal GST; chain copies: 3; dsDNA, one strand shown
HSF1, sequence (Q00613 whole entry): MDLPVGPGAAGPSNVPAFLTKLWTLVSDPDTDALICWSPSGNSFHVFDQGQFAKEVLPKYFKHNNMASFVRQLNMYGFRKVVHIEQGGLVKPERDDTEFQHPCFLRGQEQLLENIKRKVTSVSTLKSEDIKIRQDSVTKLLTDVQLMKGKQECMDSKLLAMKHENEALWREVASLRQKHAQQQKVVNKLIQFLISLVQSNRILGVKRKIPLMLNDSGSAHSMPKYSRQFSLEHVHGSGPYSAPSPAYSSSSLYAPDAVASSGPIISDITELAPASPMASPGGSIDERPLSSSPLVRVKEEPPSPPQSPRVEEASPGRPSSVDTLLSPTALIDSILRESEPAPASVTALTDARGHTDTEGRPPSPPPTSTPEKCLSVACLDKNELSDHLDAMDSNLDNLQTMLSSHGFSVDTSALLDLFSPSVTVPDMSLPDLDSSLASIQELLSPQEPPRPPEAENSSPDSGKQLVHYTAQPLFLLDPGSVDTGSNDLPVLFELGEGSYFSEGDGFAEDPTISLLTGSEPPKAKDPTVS
How it was run: as §1

SPIC = molecular target: T2, SPIC (Homo sapiens, UniProt Q8N5J4 1-248); details: protein: recombinant; tags: N-terminal GST; dsDNA, one strand shown
T2 sequence: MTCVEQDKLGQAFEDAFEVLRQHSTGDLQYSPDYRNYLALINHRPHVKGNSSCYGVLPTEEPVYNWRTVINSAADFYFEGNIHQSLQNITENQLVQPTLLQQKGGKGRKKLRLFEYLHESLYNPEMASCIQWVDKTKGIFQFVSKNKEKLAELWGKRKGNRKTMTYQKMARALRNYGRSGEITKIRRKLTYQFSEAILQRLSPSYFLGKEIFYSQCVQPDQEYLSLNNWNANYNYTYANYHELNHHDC
How it was run: as §1

ELF4 = ELF4 (Homo sapiens, UniProt Q99607 1-663); details: protein: recombinant; tags: N-terminal GST; dsDNA, one strand shown
ELF4, sequence (Q99607 whole entry): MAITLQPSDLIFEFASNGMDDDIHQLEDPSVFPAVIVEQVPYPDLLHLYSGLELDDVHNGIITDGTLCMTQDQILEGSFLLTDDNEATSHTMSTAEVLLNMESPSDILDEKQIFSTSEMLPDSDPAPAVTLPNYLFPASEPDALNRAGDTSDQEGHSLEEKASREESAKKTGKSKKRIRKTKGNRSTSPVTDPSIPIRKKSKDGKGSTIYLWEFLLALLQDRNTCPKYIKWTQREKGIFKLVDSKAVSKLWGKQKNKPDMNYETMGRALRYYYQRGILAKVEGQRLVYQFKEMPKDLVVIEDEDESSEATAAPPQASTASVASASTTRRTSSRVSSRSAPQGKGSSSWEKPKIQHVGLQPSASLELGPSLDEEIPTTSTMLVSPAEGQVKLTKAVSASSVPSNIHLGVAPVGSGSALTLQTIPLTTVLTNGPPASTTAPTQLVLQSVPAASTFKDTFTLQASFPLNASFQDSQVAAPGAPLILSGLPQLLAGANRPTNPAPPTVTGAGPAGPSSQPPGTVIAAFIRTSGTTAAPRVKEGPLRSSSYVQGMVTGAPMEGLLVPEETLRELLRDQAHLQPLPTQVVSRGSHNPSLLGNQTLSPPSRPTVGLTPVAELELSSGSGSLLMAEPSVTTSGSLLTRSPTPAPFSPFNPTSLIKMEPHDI
How it was run: as §1

ELK4 = molecular target: T3, ELK4 (Homo sapiens, UniProt P28324-2 1-405); details: protein: recombinant; tags: N-terminal GST; dsDNA, one strand shown
T3 sequence: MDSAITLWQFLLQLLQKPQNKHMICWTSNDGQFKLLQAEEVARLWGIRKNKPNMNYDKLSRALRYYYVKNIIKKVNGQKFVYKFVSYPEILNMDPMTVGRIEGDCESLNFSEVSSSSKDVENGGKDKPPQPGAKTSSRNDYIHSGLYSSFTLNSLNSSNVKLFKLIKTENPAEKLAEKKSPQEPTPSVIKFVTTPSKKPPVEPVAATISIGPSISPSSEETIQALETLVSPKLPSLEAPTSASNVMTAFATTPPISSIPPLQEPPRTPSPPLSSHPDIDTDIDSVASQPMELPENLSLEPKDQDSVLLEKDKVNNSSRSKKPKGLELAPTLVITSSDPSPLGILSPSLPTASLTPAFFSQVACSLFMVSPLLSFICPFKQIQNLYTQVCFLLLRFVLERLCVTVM
How it was run: as §1

ETV2 = molecular target: T4, ETV2 (Homo sapiens, UniProt O00321 1-342); details: protein: recombinant; tags: N-terminal GST; dsDNA, one strand shown
T4 sequence: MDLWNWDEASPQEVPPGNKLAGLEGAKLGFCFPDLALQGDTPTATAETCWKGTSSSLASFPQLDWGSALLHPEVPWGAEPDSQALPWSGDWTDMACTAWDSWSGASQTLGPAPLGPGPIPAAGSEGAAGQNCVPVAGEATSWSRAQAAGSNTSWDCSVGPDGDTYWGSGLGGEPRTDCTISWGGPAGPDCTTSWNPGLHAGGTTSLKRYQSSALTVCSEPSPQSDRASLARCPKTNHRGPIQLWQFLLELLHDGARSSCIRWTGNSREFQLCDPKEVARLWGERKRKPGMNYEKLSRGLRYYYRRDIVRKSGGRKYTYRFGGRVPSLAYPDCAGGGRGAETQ
How it was run: as §1

ELF3 = molecular target: T5, ELF3 (Homo sapiens, UniProt P78545 1-371); details: protein: recombinant; tags: N-terminal GST; dsDNA, one strand shown
T5 sequence: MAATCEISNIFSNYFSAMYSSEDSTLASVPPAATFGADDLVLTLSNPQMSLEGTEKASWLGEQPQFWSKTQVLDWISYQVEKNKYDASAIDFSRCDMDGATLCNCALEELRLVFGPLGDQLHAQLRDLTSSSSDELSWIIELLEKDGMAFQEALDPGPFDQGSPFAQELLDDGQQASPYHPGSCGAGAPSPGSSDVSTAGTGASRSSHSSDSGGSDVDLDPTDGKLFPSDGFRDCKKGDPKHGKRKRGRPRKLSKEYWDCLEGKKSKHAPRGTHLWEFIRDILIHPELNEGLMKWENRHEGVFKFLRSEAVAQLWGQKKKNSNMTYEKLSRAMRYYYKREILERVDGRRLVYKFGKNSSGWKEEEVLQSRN
How it was run: as §1

CRX = CRX (Homo sapiens, UniProt O43186 1-299); details: protein: recombinant; tags: N-terminal GST; dsDNA, one strand shown
CRX, sequence (O43186 whole entry): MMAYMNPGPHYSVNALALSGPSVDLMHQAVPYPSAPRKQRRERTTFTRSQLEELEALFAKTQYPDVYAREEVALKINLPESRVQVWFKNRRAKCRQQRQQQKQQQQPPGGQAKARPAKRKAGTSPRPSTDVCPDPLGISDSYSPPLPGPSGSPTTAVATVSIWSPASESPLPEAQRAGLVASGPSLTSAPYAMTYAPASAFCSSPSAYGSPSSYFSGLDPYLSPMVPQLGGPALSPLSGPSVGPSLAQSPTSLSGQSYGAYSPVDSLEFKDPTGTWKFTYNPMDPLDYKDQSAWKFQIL
How it was run: as §1

ETV1 = ETV1 (Homo sapiens, UniProt P50549 1-477); details: protein: recombinant; tags: N-terminal GST; dsDNA, one strand shown
ETV1, sequence (P50549 whole entry): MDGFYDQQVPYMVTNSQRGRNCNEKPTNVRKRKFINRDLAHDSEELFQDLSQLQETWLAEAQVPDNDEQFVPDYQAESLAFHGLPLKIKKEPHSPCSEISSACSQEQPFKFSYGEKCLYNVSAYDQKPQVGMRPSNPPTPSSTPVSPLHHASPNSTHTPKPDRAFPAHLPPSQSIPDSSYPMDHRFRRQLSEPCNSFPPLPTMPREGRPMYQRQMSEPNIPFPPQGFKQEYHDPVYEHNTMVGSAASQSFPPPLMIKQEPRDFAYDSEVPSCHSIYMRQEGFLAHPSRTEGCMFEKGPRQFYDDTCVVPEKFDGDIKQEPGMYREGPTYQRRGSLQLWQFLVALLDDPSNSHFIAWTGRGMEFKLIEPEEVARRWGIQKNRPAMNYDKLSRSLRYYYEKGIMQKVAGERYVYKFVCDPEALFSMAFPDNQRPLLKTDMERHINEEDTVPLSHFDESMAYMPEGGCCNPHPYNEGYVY
How it was run: as §1

ERF = molecular target: T6, ERF (Homo sapiens, UniProt P50548 1-548); details: protein: recombinant; tags: N-terminal GST; dsDNA, one strand shown
T6 sequence: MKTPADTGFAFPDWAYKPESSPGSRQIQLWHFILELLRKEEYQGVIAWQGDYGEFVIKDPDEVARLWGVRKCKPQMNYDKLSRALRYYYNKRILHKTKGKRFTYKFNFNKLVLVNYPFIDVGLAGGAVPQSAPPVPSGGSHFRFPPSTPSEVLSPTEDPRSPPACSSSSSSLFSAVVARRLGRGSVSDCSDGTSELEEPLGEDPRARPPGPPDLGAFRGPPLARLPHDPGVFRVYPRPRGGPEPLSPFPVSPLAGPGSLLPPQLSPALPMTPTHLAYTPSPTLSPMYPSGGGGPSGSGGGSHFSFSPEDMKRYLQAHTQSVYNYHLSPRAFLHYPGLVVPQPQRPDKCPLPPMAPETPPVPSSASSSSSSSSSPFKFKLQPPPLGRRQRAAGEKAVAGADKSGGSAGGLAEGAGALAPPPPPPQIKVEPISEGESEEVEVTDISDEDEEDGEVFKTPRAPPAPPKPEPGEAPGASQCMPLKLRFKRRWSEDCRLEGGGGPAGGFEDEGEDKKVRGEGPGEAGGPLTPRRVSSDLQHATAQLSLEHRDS
How it was run: as §1

ETV3L = molecular target: T7, ETV3L (Homo sapiens, UniProt Q6ZN32 1-361); details: protein: recombinant; tags: N-terminal GST; dsDNA, one strand shown
T7 sequence: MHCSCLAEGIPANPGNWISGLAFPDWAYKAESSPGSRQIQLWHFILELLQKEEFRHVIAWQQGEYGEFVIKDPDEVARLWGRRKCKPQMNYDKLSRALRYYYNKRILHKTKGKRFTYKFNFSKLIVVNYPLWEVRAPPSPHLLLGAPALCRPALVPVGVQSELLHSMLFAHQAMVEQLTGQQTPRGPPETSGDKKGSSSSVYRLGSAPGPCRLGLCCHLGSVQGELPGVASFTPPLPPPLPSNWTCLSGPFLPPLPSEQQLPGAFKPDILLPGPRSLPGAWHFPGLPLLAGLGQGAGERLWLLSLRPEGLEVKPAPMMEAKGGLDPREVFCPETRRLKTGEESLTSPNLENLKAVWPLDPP
How it was run: as §1

ETS2 = molecular target: T8, ETS2 (Homo sapiens, UniProt P15036 1-469); details: protein: recombinant; tags: N-terminal GST; dsDNA, one strand shown
T8 sequence: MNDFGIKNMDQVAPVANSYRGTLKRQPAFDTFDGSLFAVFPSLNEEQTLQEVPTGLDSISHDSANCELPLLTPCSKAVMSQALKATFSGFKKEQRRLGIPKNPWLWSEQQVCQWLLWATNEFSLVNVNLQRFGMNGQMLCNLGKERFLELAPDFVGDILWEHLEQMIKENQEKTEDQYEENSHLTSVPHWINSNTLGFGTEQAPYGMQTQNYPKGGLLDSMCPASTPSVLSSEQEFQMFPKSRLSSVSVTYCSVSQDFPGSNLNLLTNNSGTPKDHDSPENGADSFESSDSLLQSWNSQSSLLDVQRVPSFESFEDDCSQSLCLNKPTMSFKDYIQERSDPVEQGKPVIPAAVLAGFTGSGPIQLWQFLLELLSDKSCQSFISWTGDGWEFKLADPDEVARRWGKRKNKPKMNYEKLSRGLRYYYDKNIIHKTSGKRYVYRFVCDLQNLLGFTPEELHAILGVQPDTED
How it was run: as §1

SPDEF = molecular target: T9, SPDEF (Homo sapiens, UniProt O95238 1-335); details: protein: recombinant; tags: N-terminal GST; dsDNA, one strand shown
T9 sequence: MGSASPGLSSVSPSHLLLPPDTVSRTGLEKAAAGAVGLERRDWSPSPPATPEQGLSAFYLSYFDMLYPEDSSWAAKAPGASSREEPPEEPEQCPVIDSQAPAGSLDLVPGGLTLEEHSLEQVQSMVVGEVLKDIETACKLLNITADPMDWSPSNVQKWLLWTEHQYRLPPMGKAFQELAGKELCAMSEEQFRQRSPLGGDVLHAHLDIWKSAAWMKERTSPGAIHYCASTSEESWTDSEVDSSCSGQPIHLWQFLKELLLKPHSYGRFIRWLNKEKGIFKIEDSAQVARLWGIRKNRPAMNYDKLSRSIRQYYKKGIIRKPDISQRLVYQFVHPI
How it was run: as §1

ETV7 = molecular target: T10, ETV7 (Homo sapiens, UniProt Q9Y603 1-341); details: protein: recombinant; tags: N-terminal GST; dsDNA, one strand shown
T10 sequence: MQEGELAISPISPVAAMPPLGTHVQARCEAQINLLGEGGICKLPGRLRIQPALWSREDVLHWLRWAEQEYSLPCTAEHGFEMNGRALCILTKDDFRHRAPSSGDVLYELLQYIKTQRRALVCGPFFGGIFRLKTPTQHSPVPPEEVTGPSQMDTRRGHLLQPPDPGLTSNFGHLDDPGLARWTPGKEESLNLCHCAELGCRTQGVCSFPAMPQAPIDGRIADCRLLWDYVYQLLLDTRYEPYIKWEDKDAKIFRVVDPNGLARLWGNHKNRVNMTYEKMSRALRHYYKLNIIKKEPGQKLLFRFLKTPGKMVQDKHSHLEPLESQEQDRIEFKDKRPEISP
How it was run: as §1

ELF5 = molecular target: T11, ELF5 (Homo sapiens, UniProt Q9UKW6-2 1-255); details: protein: recombinant; tags: N-terminal GST; dsDNA, one strand shown
T11 sequence: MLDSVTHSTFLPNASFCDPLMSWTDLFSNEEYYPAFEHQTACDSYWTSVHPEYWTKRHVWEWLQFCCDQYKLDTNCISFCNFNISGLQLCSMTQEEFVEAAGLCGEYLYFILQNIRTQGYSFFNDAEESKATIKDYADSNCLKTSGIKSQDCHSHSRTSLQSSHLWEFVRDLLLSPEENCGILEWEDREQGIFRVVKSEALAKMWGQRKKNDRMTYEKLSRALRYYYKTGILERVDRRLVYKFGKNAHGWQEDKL
How it was run: as §1

ETV3 = molecular target: T12, ETV3 (Homo sapiens, UniProt P41162-2 1-143); details: protein: recombinant; tags: N-terminal GST; dsDNA, one strand shown
T12 sequence: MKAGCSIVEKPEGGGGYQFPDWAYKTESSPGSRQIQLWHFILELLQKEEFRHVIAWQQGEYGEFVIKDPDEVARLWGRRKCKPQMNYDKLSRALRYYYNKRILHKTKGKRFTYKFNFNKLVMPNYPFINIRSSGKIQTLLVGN
How it was run: as §1

ETV6 = ETV6 (Homo sapiens, UniProt P41212 1-452); details: protein: recombinant; tags: N-terminal GST; dsDNA, one strand shown
ETV6, sequence (P41212 whole entry): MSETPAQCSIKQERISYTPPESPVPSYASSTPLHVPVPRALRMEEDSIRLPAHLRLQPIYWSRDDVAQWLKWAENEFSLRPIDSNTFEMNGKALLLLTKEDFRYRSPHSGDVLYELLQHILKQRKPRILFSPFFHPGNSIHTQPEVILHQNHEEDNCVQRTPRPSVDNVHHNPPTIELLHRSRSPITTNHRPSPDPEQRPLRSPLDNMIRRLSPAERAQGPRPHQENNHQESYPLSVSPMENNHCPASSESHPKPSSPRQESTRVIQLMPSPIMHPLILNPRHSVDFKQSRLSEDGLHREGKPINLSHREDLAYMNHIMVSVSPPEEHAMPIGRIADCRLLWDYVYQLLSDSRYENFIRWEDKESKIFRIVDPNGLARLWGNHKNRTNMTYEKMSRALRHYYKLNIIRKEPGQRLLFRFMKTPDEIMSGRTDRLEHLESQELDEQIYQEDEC
How it was run: as §1

Which results are given for AATTCT?
binding signal (FEV): 1.29 fold enrichment (6-mer frequency, TF over GST control); binding signal (ETV5): 1.28 fold enrichment (6-mer frequency, TF over GST control); binding signal (HSF1): 2.25 fold enrichment (6-mer frequency, TF over GST control); binding signal (SPIC): 1.3 fold enrichment (6-mer frequency, TF over GST control); binding signal (ELF4): 1.33 fold enrichment (6-mer frequency, TF over GST control); binding signal (ELK4): 1.29 fold enrichment (6-mer frequency, TF over GST control); binding signal (ETV2): 1.4 fold enrichment (6-mer frequency, TF over GST control); binding signal (ELF3): 1.25 fold enrichment (6-mer frequency, TF over GST control); binding signal (CRX): 1.79 fold enrichment (6-mer frequency, TF over GST control); binding signal (ETV1): 1.32 fold enrichment (6-mer frequency, TF over GST control); binding signal (ERF): 1.33 fold enrichment (6-mer frequency, TF over GST control); binding signal (ETV3L): 1.29 fold enrichment (6-mer frequency, TF over GST control); binding signal (ETS2): 1.29 fold enrichment (6-mer frequency, TF over GST control); binding signal (SPDEF): 1.23 fold enrichment (6-mer frequency, TF over GST control); binding signal (ETV7): 1.26 fold enrichment (6-mer frequency, TF over GST control); binding signal (ELF5): 1.22 fold enrichment (6-mer frequency, TF over GST control); binding signal (ETV3): 1.25 fold enrichment (6-mer frequency, TF over GST control); binding signal (ETV6): 1.25 fold enrichment (6-mer frequency, TF over GST control)
